The test system of the test is Vero E6 infected with SARS-CoV-2. The test is described as follows: inhibition of SARS-CoV-2 cytopathic effect; higher = more antiviral protection, active = above 15. The note with it: 48 h. (In general: Protection from cytopathic effect is a common read-out in antiviral testing.)

Structures are written as SMILES. A number with no mark means an inactive call.

Consider `Cc1c(N2C(=O)[C@@H]3[C@H](O)CCN3C2=O)ccc(C#N)c1Cl`, for which the “inhibition of SARS-CoV-2 cytopathic effect” value (“inhibition” below) is 2.38% (1 nM); 3.57% (8.33 nM); 0.87% (100 nM); 2.02% (833.33 nM); 1.06% (10000 nM).

Turning to `O=C(/C=C/c1cccnc1)NCCCCC1CCN(C(=O)c2ccccc2)CC1`, the “inhibition” value is, setting by setting: (1 nM) 3.22%; (8.33 nM) -5.64%; (100 nM) -20.3%; (833.33 nM) -24.1%; (10000 nM) -24.5%.

Consider `CCC(=O)NO`, for which the “inhibition” value was 3% (1 nM); 3.18% (8.33 nM); 1.27% (100 nM); 1.39% (833.33 nM); 2.29% (10000 nM).

In the case of `CS(=O)(=O)OCCCCOS(C)(=O)=O` [busulfan], the “inhibition” value (1 nM) was -2.94%; the “inhibition” value (8.33 nM) was -4.62%; the “inhibition” value (100 nM) is -3.55%; the “inhibition” value (833.33 nM) is -3.78%; the “inhibition” value (10000 nM) is -4.14%.

For `CCC(=O)NC[C@H](Cc1ccc(OCCc2nc(-c3ccccc3)oc2C)cc1)N/C(C)=C\C(=O)c1ccc(C(F)(F)F)cc1`, the “inhibition” value (1 nM) was -1.03%; the “inhibition” value (8.33 nM) was 0.69%; the “inhibition” value (100 nM) was 0.66%; the “inhibition” value (833.33 nM) was 1.86%; the “inhibition” value (10000 nM) is 5.34%.

With `O=C(CCCN1CCC2(CC1)C(=O)NCN2c1ccccc1)c1ccc(F)cc1` [spiperone], the “inhibition” value is, setting by setting: (1 nM) 1.92%; (8.33 nM) 1.62%; (100 nM) 0.95%; (833.33 nM) 9.61%; (10000 nM) 81.1% (active).

Turning to `CC(C)(C)NS(=O)(=O)c1cncc(-c2cc(F)c3nc(N)nn3c2)c1`, the “inhibition” value is 3.23% (1 nM); 2.61% (8.33 nM); -1.19% (100 nM); 0.27% (833.33 nM); 0.39% (10000 nM).

Regarding `O=C(O)Cc1ccccc1Nc1c(Cl)cccc1Cl` [diclofenac], the “inhibition” value was 1.25% (1 nM); 0.03% (8.33 nM); 0.38% (100 nM); -0.74% (833.33 nM); 0.2% (10000 nM).

`O=C(O)C1=C(CSc2nnnn2CS(=O)(=O)O)CS[C@@H]2[C@H](NC(=O)[C@H](O)c3ccccc3)C(=O)N12` [Cefonicid (sodium)]: the “inhibition” value was -0.91% (1 nM); -1.09% (8.33 nM); 0.45% (100 nM); 0.79% (833.33 nM); 1.23% (10000 nM).

On to `CC(=O)N[C@@H](CC(=O)O)C(=O)N[C@@H](CCC(=O)O)C(=O)O` [spaglumic-acid], for which the “inhibition” value is, setting by setting: (1 nM) -1.79%; (8.33 nM) -1.97%; (100 nM) -2.69%; (833.33 nM) -1.39%; (10000 nM) -1.24%.

For the compound `CCN[C@H]1CN(CCCOC)S(=O)(=O)c2sc(S(N)(=O)=O)cc21` [brinzolamide], the “inhibition” value by setting is: (1 nM) 0.37%; (8.33 nM) -1.59%; (100 nM) -2.91%; (833.33 nM) -1.67%; (10000 nM) -2.11%.

As to `CCC[C@@H]1C[C@@H](C(=O)N[C@@H]([C@H]2O[C@H](SC)[C@H](O)[C@@H](O)[C@H]2O)[C@H](C)Cl)N(C)C1`, the “inhibition” value is 0.61% (1 nM); -0.55% (8.33 nM); -0.83% (100 nM); -2.28% (833.33 nM); -4.1% (10000 nM).

Take `Cc1cc(C)nc(NS(=O)(=O)c2ccc(N)cc2)n1` [sulfamethazine]: the “inhibition” value runs as follows: (1 nM) -2.32%; (8.33 nM) 0.49%; (100 nM) 0.37%; (833.33 nM) 0.92%; (10000 nM) -1.06%.

In the case of `CC(C)c1ccc2c(c1)CC[C@H]1[C@](C)(CN)CCC[C@]21C` [lylamine], the “inhibition” value (1 nM) is -2.24%; the “inhibition” value (8.33 nM) was 0.4%; the “inhibition” value (100 nM) is 0.03%; the “inhibition” value (833.33 nM) is -2.43%; the “inhibition” value (10000 nM) is -18.1%.

Turning to `O=C(O)c1ccc(N2N=C(Cc3ccccc3)/C(=C\c3ccc(-c4ccccc4F)o3)C2=O)cc1`, the “inhibition” value runs as follows: (1 nM) -0.59%; (8.33 nM) 0.52%; (100 nM) -1.43%; (833.33 nM) 1.97%; (10000 nM) -1.44%.

Regarding `COc1cccc(OC)c1C(=O)N[C@@H]1C(=O)N2[C@@H]1SC(C)(C)[C@@H]2C(=O)O` [methicillin], the “inhibition” value is, setting by setting: (1 nM) -3.39%; (8.33 nM) 1.78%; (100 nM) -1.39%; (833.33 nM) -0.54%; (10000 nM) 1.21%.

For `O=C1Cc2cc(CCN3CCN(c4nsc5ccccc45)CC3)c(Cl)cc2N1` [ziprasidone], the “inhibition” value (1 nM) is -0.08%; the “inhibition” value (8.33 nM) is -2.01%; the “inhibition” value (100 nM) was -0.35%; the “inhibition” value (833.33 nM) is 0.78%; the “inhibition” value (10000 nM) was -2.66%.

As to `C=CC(=O)Nc1cccc(Nc2nc(Nc3ccc(NC4CN(CCF)C4)cc3OC)ncc2C(F)(F)F)c1`, the “inhibition” value was 0.89% (1 nM); 1.87% (8.33 nM); 7.9% (100 nM); -5.81% (833.33 nM); -24.6% (10000 nM).

The values above are taken from the supplement of paper PMC13380429.
